For orientation: AC50 means the midpoint of the concentration-response curve, whichever way the signal moves.

SMILES strings stand for the structures. Calls of active or inactive are those of the source. The calls were made as follows: active = hit-call score of the fitted dose curve at least 0.9, where 1 is the maximum; inactive = score below 0.9.

Our source for the outcome and AC50 values is PubChem BioAssay (EPA / NIEHS).

Assay [1] in a line: BSK_4H_SRB: Viability Assessment in the BioMAP Diversity Plus: 4H Assay (AID 2283027).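 Also: cells exposed to compound for 24 h before staining.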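 As to AC50: curves fitted both ways versus DMSO so AC50 may be loss or gain.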 As to conditions: primary human endothelial cells (HUVEC). In outline: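 Cytotoxicity read-out in primary human endothelial cells: after 24 h compound exposure, cells were TCA-fixed (10%), stained with 0.1% SRB and absorbance taken at 560 nm. Values fitted in both directions relative to DMSO.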

Assay [2] can be described thus: BSK_BE3C_SRB: Viability Assessment in the BioMAP Diversity Plus: BE3C Assay (AID 2283028). As to conditions: primary human bronchial epithelial cells. In outline:
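Overt cytotoxicity was assessed as total protein in confluent human primary bronchial epithelial cultures 24 h after chemical addition, using 0.1% sulforhodamine B staining read at 560 nm.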

Read-out in assay [3]: Thrombomodulin, THBD (gene 7056)
In words: BSK_3C_Thrombomodulin: BioMAP Diversity Plus: 3C Assay for Thrombomodulin Biomarker Activity (AID 2283029). As to conditions: primary human endothelial cells (HUVEC); actives raise or lower the signal. In outline:
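ELISA measurement of thrombomodulin on HUVEC surface 24 h after chemical dosing; activity fitted in both directions relative to DMSO vehicle.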

Read-out in assay [4]: Urokinase-type plasminogen activator receptor (uPAR), PLAUR (gene 5329)
Kind of assay: BSK_4H_uPAR: BioMAP Diversity Plus: 4H Assay for Urokinase-type plasminogen activator receptor (uPAR) Biomarker Activity (AID 2283030). As to conditions: primary human endothelial cells (HUVEC); actives raise or lower the signal. In outline:
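Chemicals are dosed onto human vascular endothelial primary cells (umbilical vein). After 24 h, uPAR is read by ELISA. Gain or loss of signal is fitted relative to DMSO.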

Read-out in assay [5]: Vascular endothelial growth factor receptor 2 (Homo sapiens) (UniProt P35968)
In words: BSK_4H_VEGFRII: BioMAP Diversity Plus: 4H Assay for Vascular endothelial growth factor receptor 2 (VEGFR2) Biomarker Activity (AID 2283031). As to conditions: primary human endothelial cells (HUVEC); actives raise or lower the signal. A digest of the protocol: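 VEGFRII levels on human vascular endothelial primary cells were determined by ELISA at 24 hours post-dosing, with gain- or loss-of-signal fitted against DMSO controls.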

Read-out in assay [6]: Human Leukocyte Antigen - DR isotype (HLADR), HLA-DRA (gene 3122)
In words: BSK_BE3C_HLADR: BioMAP Diversity Plus: BE3C Assay for Human Leukocyte Antigen - DR isotype (HLADR) Biomarker Activity (AID 2283032). As to conditions: primary human bronchial epithelial cells; actives raise or lower the signal. A digest of the protocol:
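Cell-surface HLA-DR ELISA readout at 24 h after dosing in the BE3C primary human lung bronchial epithelial system; gain or loss of signal against DMSO, with parallel sulforhodamine B staining of total protein for overt cytotoxicity.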

Read-out in assay [7]: Vascular cell adhesion molecule 1 (VCAM1), VCAM1 (gene 7412)
In words: BSK_4H_VCAM1: BioMAP Diversity Plus: 4H Assay for Vascular cell adhesion molecule 1 (VCAM1) Biomarker Activity (AID 2283033).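 Also: cell-surface VCAM-1 protein measured by ELISA.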 As to conditions: primary human endothelial cells (HUVEC); actives raise or lower the signal. A digest of the protocol:
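VCAM-1 ELISA read 24 h after chemical dosing of HUVEC in the BioMAP 4H system, with gain or loss of signal fitted relative to DMSO. Parallel SRB staining (560 nm) checked overt cytotoxicity.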

Read-out in assay [8]: Interferon-gamma inducible Protein 10 (IP10), CXCL10 (gene 3627)
Kind of assay: BSK_BE3C_IP10: BioMAP Diversity Plus: BE3C Assay for Interferon-gamma inducible Protein 10 (IP10) Biomarker Activity (AID 2283034). As to conditions: primary human bronchial epithelial cells; actives raise or lower the signal. In outline: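 IP-10 quantified by ELISA in human primary bronchial epithelial cell cultures at 24 hours post-dosing. Gain or loss of signal fitted relative to DMSO; parallel SRB staining assessed overt cytotoxicity.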

Read-out in assay [9]: Monokine induced gamma interferon (MIG), CXCL9 (gene 4283)
Kind of assay: BSK_BE3C_MIG: BioMAP Diversity Plus: BE3C Assay for Monokine induced gamma interferon (MIG) Biomarker Activity (AID 2283035). As to conditions: primary human bronchial epithelial cells; actives raise or lower the signal. A digest of the protocol: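 ELISA quantified MIG after 24 h exposure of primary bronchial epithelial cultures, analysed in both directions relative to DMSO. Cytotoxicity tracked in parallel cultures by sulforhodamine B staining.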

Read-out in assay [10]: Transforming growth factor beta 1 (TGFb1), TGFB1 (gene 7040)
Kind of assay: BSK_BE3C_TGFb1: BioMAP Diversity Plus: BE3C Assay for Transforming growth factor beta 1 (TGFb1) Biomarker Activity (AID 2283036;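 also: TGF-b1 protein level measured by ELISA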). As to conditions: primary human bronchial epithelial cells; actives raise or lower the signal. In outline: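 ELISA readout of TGF-b1 from human lung bronchial epithelial primary cells, taken 24 h post-treatment. Gain or loss of signal fitted relative to DMSO baseline, with parallel SRB staining for overt cytotoxicity.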

Read-out in assay [11]: Plasminogen activator inhibitor-1 (PAI1), SERPINE1 (gene 5054)
Kind of assay: BSK_BE3C_PAI1: BioMAP Diversity Plus: BE3C Assay for Plasminogen activator inhibitor-1 (PAI1) Biomarker Activity (AID 2283037). As to conditions: primary human bronchial epithelial cells; actives raise or lower the signal. In outline:
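PAI-1 was measured by ELISA in human primary bronchial epithelial cultures 24 h after chemical dosing, with cytotoxicity checked by SRB total-protein staining in parallel cultures. Activity was fitted in both directions relative to DMSO.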

Read-out in assay [12]: urokinase plasminogen activator (uPA), PLAU (gene 5328)
Kind of assay: BSK_BE3C_uPA: BioMAP Diversity Plus: BE3C Assay for urokinase plasminogen activator (uPA) Biomarker Activity (AID 2283038).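 Also: uPA protein level quantified by ELISA in cell cultures; uPA read one day after compound addition.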 As to conditions: primary human bronchial epithelial cells; actives raise or lower the signal. A digest of the protocol:
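Measured by ELISA: uPA from human primary bronchial epithelial cells 24 h after chemical treatment. Values derive from bidirectional curve fitting with DMSO serving as negative control. Total protein by SRB staining in parallel wells flagged overt cytotoxicity.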

Read-out in assay [13]: Urokinase-type plasminogen activator receptor (uPAR), PLAUR (gene 5329)
In words: BSK_BE3C_uPAR: BioMAP Diversity Plus: BE3C Assay for Urokinase-type plasminogen activator receptor (uPAR) Biomarker Activity (AID 2283039).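 Also: cells exposed to compound for one day before measurement.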 As to conditions: primary human bronchial epithelial cells; actives raise or lower the signal. In outline: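 uPAR levels were measured by ELISA after 24 h compound treatment of primary human bronchial epithelial cells, fitted in both directions relative to DMSO. Parallel SRB staining served as the cytotoxicity read-out.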

Read-out in assay [14]: Interleukin-6 (IL6), IL6 (gene 3569)
In words: BSK_CASM3C_IL6: BioMAP Diversity Plus: CASM3C Assay for Interleukin-6 (IL6) Biomarker Activity for (AID 2283040). As to conditions: primary human coronary artery smooth muscle cells; actives raise or lower the signal.

Read-out in assay [15]: Tissue plasminogen activator (tPA), PLAT (gene 5327)
Kind of assay: BSK_BE3C_tPA: BioMAP Diversity Plus: BE3C Assay for Tissue plasminogen activator (tPA) Biomarker Activity (AID 2283041).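 Also: tPA level quantified by ELISA one day after compound addition.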 As to conditions: primary human bronchial epithelial cells; actives raise or lower the signal. In outline:
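tPA measured by ELISA 24 h after dosing human primary bronchial epithelial cells (BE3C system). Changes in either direction were fitted against DMSO. Parallel cultures were stained with SRB to flag overt cytotoxicity.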

Read-out in assay [16]: Interleukin-8 (IL8), CXCL8 (gene 3576)
In words: BSK_CASM3C_IL8: BioMAP Diversity Plus: CASM3C Assay for Interleukin-8 (IL8) Biomarker Activity (AID 2283042).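 Also: IL-8 protein level quantified by ELISA.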 As to conditions: primary human coronary artery smooth muscle cells; actives raise or lower the signal.

Read-out in assay [17]: Human Leukocyte Antigen - DR isotype (HLADR), HLA-DRA (gene 3122)
Kind of assay: BSK_CASM3C_HLADR: BioMAP Diversity Plus: CASM3C Assay for Human Leukocyte Antigen - DR isotype (HLADR) Biomarker Activity (AID 2283043).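 Also: cell-surface HLA-DR protein level quantified by ELISA.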 As to conditions: primary human coronary artery smooth muscle cells; actives raise or lower the signal.

Read-out in assay [18]: Macrophage colony-stimulating factor (MCSF), CSF1 (gene 1435)
Kind of assay: BSK_CASM3C_MCSF: BioMAP Diversity Plus: CASM3C Assay for Macrophage colony-stimulating factor (MCSF) Biomarker Activity (AID 2283044).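 Also: M-CSF protein amount quantified by ELISA after 24 h exposure.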 As to conditions: primary human coronary artery smooth muscle cells; actives raise or lower the signal.

Read-out in assay [19]: Low-density lipoprotein receptor (LDLR), LDLR (gene 3949)
Kind of assay: BSK_CASM3C_LDLR: BioMAP Diversity Plus: CASM3C Assay for Low-density lipoprotein receptor (LDLR) Biomarker Activity (AID 2283045).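 Also: LDLR protein level on the cell surface quantified by ELISA.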 As to conditions: primary human coronary artery smooth muscle cells; actives raise or lower the signal.

Read-out in assay [20]: Monocyte Chemoattractant Protein-1 (MCP1), CCL2 (gene 6347)
In words: BSK_CASM3C_MCP1: BioMAP Diversity Plus: CASM3C Assay for Monocyte Chemoattractant Protein-1 (MCP1) Biomarker Activity (AID 2283046).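 Also: MCP-1 level quantified by ELISA 24 h after dosing.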 As to conditions: primary human coronary artery smooth muscle cells; actives raise or lower the signal.

`C/C=C/c1ccc(OC)cc1`: the result in [1], in assay [2], in assay [3], in assay [4], in assay [5] and in assay [6] was inactive. Besides, the result in assay [7], in assay [8], in assay [9], in assay [10], in assay [11] and in assay [12] was inactive. Moreover, the result in assay [13], in assay [14], in assay [15], in [16], in assay [17] and in [18] was inactive. Further, the result in assay [19] and in assay [20] was inactive.

In the case of `O=NO`, the result in assay [1], in assay [2], in assay [3], in [4], in [5] and in assay [6] was inactive. Besides, the result in assay [7], in assay [8], in assay [9], in assay [10], in [11] and in assay [12] was inactive. The result in assay [13], in assay [14], in assay [15], in [16], in [17] and in [18] was inactive. For the same molecule, the result in assay [19] and in [20] was inactive.

In the case of `CC(N)=O`, the outcome in assay [1], in assay [2], in assay [3], in assay [4], in assay [5] and in [6] was inactive. For the same molecule, the result in assay [7], in assay [8], in assay [9], in assay [10], in assay [11] and in [12] was inactive. Also, the result in assay [13], in assay [14], in assay [15], in [16], in [17] and in assay [18] was inactive. In addition, the result in assay [19] and in [20] was inactive.

`Cc1ccc(C(C)(C)C)c(O)c1`: the result in assay [1], in [2], in assay [4], in [5], in assay [6] and in [7] was inactive. Besides, the result in assay [8], in [9], in assay [10], in assay [11], in [12] and in [13] was inactive. Moreover, the outcome in assay [14], in assay [15], in assay [16], in assay [17], in [18] and in assay [19] was inactive. Besides, the result in assay [20] was inactive. Further, in assay [3], the AC50 is 31.3 µM (active).

As for `O=C1c2c(O)cccc2Cc2cccc(O)c21`, the AC50 in [1] was 20 µM (active). Moreover, the result in [2], in assay [3], in [4], in assay [5], in assay [6] and in [7] was inactive. The result in assay [8], in assay [9], in [10], in assay [11], in [12] and in [13] was inactive. For the same molecule, the outcome in assay [14], in assay [15], in assay [16], in [17], in assay [18] and in assay [19] was inactive. For the same molecule, the result in assay [20] was inactive.

Take `Cc1occc(=O)c1O`: the outcome in assay [1], in assay [2], in assay [3], in assay [4], in [5] and in assay [6] was inactive. Further, the result in assay [7], in assay [8], in [9], in [10], in assay [11] and in assay [12] was inactive. Also, the outcome in assay [13], in [14], in assay [15], in assay [16], in assay [17] and in assay [18] was inactive. The outcome in [19] and in assay [20] was inactive.

Regarding `CCCC[C@H]1CN(CC2CCOCC2)C(=O)OC12CCN(C1(C)CCN(C(=O)c3c(C)ncnc3C)CC1)CC2`, the result in [1], in [2], in assay [3], in assay [4], in [5] and in assay [6] was inactive. The result in assay [7], in assay [8], in [9], in [10], in assay [11] and in assay [12] was inactive. Moreover, the result in [13], in [14], in [15], in assay [16], in assay [17] and in assay [18] was inactive. The result in [19] and in assay [20] was inactive.
